# Assays:
# Assay in all cases: DAPPL (digital affinity profiling via proximity ligation, sequencing); 10 mM Tris-HCl pH 7.5, 50 mM NaCl, 1 mM DTT, 4% glycerol, room temperature, 30 min; GST-TFs on glutathione beads, 16-mer random dsDNA library, 0.1% formaldehyde crosslink after washing; high values mean tight binding
# FLI1 = molecular target: T1, FLI1 (Homo sapiens, UniProt Q01543 1-452); conditions: protein: recombinant; tags: N-terminal GST; dsDNA, one strand shown
# T1 sequence: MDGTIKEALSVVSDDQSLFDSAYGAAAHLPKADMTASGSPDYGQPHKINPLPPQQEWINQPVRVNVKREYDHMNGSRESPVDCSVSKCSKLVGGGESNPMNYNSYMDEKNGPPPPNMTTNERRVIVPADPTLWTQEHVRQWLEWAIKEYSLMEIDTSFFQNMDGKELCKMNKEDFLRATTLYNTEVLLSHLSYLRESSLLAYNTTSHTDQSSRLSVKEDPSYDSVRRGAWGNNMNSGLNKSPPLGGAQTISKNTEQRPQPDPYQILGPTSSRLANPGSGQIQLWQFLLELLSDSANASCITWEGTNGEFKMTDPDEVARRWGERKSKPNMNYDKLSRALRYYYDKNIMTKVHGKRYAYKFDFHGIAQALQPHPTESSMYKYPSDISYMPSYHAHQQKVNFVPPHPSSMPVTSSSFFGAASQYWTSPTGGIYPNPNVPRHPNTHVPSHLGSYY
# In short: (§1)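 A tag-only sample was pooled with DNA-barcoded human transcription factors that had been expressed in yeast as GST fusions and captured on glutathione beads. The pools were incubated for 30 min at room temperature with 200 nmole of a random double-stranded 16-mer DNA library in Tris/NaCl/DTT/glycerol buffer, then washed, crosslinked with 0.1% formaldehyde, proximity-ligated (BsaI/T4 ligase, 1 h, 37 °C), PCR-amplified and sequenced on an Illumina NextSeq500. Binding signal is each hexamer's read frequency for a factor divided by its frequency for the tag-only sample.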
# ELK1 = molecular target: T2, ELK1 (Homo sapiens, UniProt P19419 1-428); conditions: protein: recombinant; tags: N-terminal GST; dsDNA, one strand shown
# T2 sequence: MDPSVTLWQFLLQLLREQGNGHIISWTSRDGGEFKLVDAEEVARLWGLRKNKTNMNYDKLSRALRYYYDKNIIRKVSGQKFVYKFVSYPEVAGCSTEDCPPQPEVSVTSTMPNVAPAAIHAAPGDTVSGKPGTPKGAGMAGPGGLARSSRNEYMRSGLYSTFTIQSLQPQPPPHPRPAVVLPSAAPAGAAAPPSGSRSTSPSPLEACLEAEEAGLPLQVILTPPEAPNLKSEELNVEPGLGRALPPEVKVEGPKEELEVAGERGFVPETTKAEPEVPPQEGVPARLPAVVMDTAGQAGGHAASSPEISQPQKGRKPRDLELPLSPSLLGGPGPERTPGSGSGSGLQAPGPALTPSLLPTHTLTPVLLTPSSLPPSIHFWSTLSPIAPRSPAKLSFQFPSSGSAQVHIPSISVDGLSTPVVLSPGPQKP
# In short: as §1
# GABPA = molecular target: T3, GABPA (Homo sapiens, UniProt Q06546 1-454); conditions: protein: recombinant; tags: N-terminal GST; dsDNA, one strand shown
# T3 sequence: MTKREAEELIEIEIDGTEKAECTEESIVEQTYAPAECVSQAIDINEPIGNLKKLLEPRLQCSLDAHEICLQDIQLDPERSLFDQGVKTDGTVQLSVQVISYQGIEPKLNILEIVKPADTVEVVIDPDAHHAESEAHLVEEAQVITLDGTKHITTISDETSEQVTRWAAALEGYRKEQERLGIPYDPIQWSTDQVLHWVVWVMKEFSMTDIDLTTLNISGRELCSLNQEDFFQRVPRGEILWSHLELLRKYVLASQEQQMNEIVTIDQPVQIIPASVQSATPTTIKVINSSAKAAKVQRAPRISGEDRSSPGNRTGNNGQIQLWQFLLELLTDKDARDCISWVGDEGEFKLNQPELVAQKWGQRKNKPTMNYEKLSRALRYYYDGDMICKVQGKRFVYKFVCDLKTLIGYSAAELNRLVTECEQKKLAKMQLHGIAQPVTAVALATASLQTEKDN
# In short: as §1
# ERG = molecular target: T4, ERG (Homo sapiens, UniProt P11308 1-479); conditions: protein: recombinant; tags: N-terminal GST; dsDNA, one strand shown
# T4 sequence: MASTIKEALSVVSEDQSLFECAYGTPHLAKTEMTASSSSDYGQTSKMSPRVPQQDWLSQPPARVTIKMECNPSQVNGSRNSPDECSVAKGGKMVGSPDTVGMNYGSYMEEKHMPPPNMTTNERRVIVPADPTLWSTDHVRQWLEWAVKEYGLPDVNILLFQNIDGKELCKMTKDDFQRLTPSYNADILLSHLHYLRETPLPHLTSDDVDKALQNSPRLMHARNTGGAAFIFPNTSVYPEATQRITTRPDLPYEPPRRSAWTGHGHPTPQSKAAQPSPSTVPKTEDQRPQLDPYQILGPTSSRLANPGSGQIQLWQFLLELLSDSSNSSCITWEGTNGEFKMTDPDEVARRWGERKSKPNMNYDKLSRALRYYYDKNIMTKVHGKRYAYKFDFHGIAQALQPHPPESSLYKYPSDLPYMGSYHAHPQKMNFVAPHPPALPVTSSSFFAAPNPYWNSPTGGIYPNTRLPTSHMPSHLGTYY
# In short: as §1
# ELF1 = ELF1 (Homo sapiens, UniProt P32519 1-619); conditions: protein: recombinant; tags: N-terminal GST; dsDNA, one strand shown
# In short: as §1
# EHF = molecular target: T5, EHF (Homo sapiens, UniProt Q9NZC4 1-300); conditions: protein: recombinant; tags: N-terminal GST; dsDNA, one strand shown
# T5 sequence: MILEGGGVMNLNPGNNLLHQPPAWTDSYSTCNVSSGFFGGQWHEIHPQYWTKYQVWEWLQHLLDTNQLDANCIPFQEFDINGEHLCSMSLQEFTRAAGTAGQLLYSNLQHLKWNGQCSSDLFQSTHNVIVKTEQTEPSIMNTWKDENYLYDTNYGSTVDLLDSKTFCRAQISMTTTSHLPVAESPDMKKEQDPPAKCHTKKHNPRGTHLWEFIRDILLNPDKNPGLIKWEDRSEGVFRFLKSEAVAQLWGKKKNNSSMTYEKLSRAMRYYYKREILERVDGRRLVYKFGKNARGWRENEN
# In short: as §1
# SPI1 = SPI1 (Homo sapiens, UniProt P17947 1-270); conditions: protein: recombinant; tags: N-terminal GST; dsDNA, one strand shown
# In short: as §1
# SPIB = SPIB (Homo sapiens, UniProt Q01892 1-262); conditions: protein: recombinant; tags: N-terminal GST; dsDNA, one strand shown
# In short: as §1
# ELK3 = molecular target: T6, ELK3 (Homo sapiens, UniProt P41970 1-407); conditions: protein: recombinant; tags: N-terminal GST; dsDNA, one strand shown
# T6 sequence: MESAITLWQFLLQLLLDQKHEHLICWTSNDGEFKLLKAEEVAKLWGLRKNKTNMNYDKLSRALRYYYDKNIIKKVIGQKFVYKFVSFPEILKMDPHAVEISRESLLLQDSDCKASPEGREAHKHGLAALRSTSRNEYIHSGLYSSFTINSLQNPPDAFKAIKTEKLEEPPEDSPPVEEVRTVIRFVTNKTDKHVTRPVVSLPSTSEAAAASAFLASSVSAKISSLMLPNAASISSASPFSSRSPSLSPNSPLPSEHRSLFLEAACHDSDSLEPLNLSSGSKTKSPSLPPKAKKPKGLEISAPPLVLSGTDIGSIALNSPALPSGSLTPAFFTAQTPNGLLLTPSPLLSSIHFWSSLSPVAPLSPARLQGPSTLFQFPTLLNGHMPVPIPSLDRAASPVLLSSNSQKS
# In short: as §1
# FEV = molecular target: T7, FEV (Homo sapiens, UniProt Q99581 1-238); conditions: protein: recombinant; tags: N-terminal GST; dsDNA, one strand shown
# T7 sequence: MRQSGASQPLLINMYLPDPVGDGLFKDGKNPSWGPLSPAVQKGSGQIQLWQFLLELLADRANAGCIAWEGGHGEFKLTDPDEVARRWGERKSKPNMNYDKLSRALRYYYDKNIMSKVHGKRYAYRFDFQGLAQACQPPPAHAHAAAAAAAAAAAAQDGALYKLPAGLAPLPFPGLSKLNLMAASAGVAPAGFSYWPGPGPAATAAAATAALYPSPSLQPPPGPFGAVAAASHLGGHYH
# In short: as §1
# ETV5 = ETV5 (Homo sapiens, UniProt P41161 1-510); conditions: protein: recombinant; tags: N-terminal GST; dsDNA, one strand shown
# In short: as §1
# HSF1 = HSF1 (Homo sapiens, UniProt Q00613 1-529); conditions: protein: recombinant; tags: N-terminal GST; chain copies: 3; dsDNA, one strand shown
# In short: as §1
# SPIC = molecular target: T8, SPIC (Homo sapiens, UniProt Q8N5J4 1-248); conditions: protein: recombinant; tags: N-terminal GST; dsDNA, one strand shown
# T8 sequence: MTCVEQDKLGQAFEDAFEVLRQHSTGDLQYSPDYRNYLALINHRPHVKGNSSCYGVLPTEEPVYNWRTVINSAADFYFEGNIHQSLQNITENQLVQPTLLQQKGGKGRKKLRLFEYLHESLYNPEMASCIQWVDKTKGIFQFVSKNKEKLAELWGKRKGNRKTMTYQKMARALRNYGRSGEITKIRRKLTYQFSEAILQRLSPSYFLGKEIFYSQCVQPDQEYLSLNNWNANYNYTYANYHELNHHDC
# In short: as §1
# ELF4 = ELF4 (Homo sapiens, UniProt Q99607 1-663); conditions: protein: recombinant; tags: N-terminal GST; dsDNA, one strand shown
# In short: as §1
# ELK4 = molecular target: T9, ELK4 (Homo sapiens, UniProt P28324-2 1-405); conditions: protein: recombinant; tags: N-terminal GST; dsDNA, one strand shown
# T9 sequence: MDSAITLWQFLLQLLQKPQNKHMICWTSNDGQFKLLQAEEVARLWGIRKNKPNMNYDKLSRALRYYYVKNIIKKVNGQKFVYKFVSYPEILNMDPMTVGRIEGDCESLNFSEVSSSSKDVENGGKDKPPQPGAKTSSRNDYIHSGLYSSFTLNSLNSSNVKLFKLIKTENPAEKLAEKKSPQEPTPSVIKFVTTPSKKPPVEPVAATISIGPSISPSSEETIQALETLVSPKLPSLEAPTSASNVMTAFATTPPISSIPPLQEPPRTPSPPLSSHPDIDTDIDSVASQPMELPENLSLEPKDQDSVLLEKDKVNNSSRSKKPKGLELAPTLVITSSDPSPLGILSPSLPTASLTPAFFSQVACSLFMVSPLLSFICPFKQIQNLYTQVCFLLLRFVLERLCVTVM
# In short: as §1
# ETV2 = molecular target: T10, ETV2 (Homo sapiens, UniProt O00321 1-342); conditions: protein: recombinant; tags: N-terminal GST; dsDNA, one strand shown
# T10 sequence: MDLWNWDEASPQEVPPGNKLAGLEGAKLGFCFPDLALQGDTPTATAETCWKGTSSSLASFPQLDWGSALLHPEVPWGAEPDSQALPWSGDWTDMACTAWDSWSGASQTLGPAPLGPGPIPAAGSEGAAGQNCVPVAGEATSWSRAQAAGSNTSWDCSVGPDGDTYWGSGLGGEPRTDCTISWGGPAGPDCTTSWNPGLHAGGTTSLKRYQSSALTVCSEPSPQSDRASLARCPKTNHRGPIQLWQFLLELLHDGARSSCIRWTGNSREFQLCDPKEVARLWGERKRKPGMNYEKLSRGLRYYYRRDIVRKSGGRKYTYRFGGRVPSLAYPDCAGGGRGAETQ
# In short: as §1
# ELF3 = molecular target: T11, ELF3 (Homo sapiens, UniProt P78545 1-371); conditions: protein: recombinant; tags: N-terminal GST; dsDNA, one strand shown
# T11 sequence: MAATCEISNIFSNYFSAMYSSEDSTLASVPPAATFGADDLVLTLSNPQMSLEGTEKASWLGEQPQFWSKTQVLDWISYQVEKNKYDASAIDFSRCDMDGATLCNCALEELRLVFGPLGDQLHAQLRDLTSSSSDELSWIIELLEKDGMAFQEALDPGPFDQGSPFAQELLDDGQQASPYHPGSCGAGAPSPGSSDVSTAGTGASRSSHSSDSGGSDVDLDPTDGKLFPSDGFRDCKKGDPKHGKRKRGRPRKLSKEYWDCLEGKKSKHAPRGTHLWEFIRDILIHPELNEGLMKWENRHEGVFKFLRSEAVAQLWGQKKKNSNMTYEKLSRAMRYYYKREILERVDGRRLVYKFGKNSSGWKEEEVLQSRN
# In short: as §1
# CRX = CRX (Homo sapiens, UniProt O43186 1-299); conditions: protein: recombinant; tags: N-terminal GST; dsDNA, one strand shown
# In short: as §1
# ETV1 = ETV1 (Homo sapiens, UniProt P50549 1-477); conditions: protein: recombinant; tags: N-terminal GST; dsDNA, one strand shown
# In short: as §1
# Chain of ETV5 (P41161 whole entry): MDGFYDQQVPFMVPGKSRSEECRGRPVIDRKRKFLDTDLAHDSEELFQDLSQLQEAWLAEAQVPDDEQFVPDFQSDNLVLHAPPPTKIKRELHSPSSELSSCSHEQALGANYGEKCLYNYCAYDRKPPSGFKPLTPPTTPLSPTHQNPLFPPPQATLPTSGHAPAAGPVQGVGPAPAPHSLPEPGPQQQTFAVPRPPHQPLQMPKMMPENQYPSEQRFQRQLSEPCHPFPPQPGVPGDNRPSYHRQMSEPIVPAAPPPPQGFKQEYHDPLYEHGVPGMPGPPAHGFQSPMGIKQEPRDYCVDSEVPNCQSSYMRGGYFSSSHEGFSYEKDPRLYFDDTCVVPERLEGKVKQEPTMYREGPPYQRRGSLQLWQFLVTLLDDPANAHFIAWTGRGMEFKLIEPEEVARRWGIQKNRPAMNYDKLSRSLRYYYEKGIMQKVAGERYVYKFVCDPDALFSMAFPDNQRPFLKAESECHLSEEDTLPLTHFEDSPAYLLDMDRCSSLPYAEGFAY
# Chain of SPIB (Q01892 whole entry): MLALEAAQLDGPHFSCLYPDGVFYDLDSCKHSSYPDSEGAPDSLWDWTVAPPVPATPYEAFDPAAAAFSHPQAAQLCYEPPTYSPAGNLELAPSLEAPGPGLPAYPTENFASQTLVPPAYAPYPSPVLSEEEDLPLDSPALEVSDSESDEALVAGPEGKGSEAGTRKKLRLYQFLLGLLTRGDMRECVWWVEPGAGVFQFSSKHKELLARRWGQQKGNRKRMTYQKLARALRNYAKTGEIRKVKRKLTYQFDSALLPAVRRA
# Chain of ELF4 (Q99607 whole entry): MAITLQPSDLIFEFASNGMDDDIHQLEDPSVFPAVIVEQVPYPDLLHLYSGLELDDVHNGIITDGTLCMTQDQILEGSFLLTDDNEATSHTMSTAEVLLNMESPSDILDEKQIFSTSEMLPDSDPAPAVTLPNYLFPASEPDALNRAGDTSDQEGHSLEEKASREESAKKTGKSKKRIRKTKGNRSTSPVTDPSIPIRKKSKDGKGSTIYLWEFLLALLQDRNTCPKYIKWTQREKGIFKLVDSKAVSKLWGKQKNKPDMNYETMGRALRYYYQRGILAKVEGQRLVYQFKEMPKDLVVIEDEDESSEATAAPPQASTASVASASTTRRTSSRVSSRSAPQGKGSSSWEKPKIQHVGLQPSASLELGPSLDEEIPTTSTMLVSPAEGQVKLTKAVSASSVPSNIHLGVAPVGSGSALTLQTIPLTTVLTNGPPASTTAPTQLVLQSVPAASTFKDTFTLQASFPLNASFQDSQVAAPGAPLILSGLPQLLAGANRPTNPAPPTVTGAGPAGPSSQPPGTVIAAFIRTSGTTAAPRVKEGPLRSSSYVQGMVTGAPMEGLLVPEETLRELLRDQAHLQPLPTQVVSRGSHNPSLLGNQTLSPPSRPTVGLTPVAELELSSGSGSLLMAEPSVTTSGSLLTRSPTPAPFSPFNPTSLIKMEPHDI
# Chain of ELF1 (P32519 whole entry): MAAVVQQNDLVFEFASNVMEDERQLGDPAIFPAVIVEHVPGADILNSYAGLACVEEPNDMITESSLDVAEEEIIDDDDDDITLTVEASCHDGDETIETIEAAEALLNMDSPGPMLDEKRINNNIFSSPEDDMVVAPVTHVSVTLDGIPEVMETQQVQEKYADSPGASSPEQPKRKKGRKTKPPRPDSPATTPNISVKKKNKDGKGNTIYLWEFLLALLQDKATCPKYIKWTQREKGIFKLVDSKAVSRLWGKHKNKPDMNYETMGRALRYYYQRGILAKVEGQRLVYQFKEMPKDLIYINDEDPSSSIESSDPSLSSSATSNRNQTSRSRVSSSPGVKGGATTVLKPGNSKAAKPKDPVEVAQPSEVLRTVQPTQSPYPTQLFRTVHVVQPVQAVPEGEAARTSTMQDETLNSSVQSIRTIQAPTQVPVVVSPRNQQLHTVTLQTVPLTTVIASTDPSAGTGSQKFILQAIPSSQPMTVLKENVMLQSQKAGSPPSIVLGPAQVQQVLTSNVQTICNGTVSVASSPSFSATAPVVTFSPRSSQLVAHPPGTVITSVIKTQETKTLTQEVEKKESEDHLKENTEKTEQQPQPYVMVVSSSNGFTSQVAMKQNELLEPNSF
# Chain of HSF1 (Q00613 whole entry): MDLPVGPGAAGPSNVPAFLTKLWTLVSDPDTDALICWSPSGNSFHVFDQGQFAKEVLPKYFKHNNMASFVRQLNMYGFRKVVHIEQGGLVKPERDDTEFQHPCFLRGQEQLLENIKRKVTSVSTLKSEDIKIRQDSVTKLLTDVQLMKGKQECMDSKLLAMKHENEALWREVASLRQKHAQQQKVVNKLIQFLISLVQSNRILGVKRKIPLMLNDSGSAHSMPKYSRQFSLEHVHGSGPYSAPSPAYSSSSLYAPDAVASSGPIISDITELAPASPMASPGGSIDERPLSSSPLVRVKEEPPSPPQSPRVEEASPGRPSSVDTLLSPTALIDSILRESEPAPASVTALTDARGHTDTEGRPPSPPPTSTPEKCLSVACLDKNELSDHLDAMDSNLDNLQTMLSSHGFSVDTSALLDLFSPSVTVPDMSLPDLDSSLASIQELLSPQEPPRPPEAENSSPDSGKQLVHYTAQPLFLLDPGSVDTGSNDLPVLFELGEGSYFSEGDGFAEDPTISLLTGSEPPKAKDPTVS
# Chain of CRX (O43186 whole entry): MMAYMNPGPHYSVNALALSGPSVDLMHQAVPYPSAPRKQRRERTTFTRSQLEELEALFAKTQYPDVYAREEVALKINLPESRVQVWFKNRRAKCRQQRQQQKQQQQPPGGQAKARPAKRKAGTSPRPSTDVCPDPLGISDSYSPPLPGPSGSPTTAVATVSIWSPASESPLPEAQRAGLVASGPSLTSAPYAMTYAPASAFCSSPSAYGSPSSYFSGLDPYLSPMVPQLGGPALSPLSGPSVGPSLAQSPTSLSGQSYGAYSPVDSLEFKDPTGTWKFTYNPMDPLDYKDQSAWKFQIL
# Chain of ETV1 (P50549 whole entry): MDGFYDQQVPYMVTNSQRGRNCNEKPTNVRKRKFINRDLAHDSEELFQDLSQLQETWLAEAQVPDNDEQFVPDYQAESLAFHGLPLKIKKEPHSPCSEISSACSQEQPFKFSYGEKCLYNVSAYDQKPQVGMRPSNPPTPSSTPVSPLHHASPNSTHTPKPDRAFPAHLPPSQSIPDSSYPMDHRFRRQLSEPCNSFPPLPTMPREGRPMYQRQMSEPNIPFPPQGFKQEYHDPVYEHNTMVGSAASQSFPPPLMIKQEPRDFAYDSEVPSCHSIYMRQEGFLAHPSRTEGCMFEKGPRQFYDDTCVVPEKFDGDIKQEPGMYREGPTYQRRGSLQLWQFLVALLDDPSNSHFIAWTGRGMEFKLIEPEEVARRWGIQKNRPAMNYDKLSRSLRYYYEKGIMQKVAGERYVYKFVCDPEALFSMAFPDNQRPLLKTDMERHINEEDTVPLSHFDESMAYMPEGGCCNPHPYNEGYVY
sequence,measurement,setting,value
CACAAG,binding signal,FLI1,"1.2 fold enrichment (6-mer frequency, TF over GST control)"
same,binding signal,ELK1,"1.17 fold enrichment (6-mer frequency, TF over GST control)"
same,binding signal,GABPA,"1.15 fold enrichment (6-mer frequency, TF over GST control)"
same,binding signal,ERG,"1.09 fold enrichment (6-mer frequency, TF over GST control)"
same,binding signal,ELF1,"1.18 fold enrichment (6-mer frequency, TF over GST control)"
same,binding signal,EHF,"1.14 fold enrichment (6-mer frequency, TF over GST control)"
same,binding signal,SPI1,"1.12 fold enrichment (6-mer frequency, TF over GST control)"
same,binding signal,SPIB,"1.13 fold enrichment (6-mer frequency, TF over GST control)"
same,binding signal,ELK3,"1.16 fold enrichment (6-mer frequency, TF over GST control)"
same,binding signal,FEV,"1.08 fold enrichment (6-mer frequency, TF over GST control)"
same,binding signal,ETV5,"1.13 fold enrichment (6-mer frequency, TF over GST control)"
same,binding signal,HSF1,"1.06 fold enrichment (6-mer frequency, TF over GST control)"
same,binding signal,SPIC,"1.09 fold enrichment (6-mer frequency, TF over GST control)"
same,binding signal,ELF4,"1.2 fold enrichment (6-mer frequency, TF over GST control)"
same,binding signal,ELK4,"1.07 fold enrichment (6-mer frequency, TF over GST control)"
same,binding signal,ETV2,"1.11 fold enrichment (6-mer frequency, TF over GST control)"
same,binding signal,ELF3,"1.17 fold enrichment (6-mer frequency, TF over GST control)"
same,binding signal,CRX,"1.01 fold enrichment (6-mer frequency, TF over GST control)"
same,binding signal,ETV1,"1.18 fold enrichment (6-mer frequency, TF over GST control)"

# Reference: paper PMC7862700, “An all-to-all approach to the identification of sequence-specific readers for epigenetic DNA modifications on cytosine”
